The target of the first experiment is GPKOW. Description: pooled miR-30 sensor sort-seq; sequence = guide strand. To be noted: shRNA.
For TTCTCTTGCTCCTCATCTGGTC, the sensor-assay potency score (higher = more potent) is -0.383.

For TTCTTGTCAAACTCCTGCTGGG, the sensor-assay potency score (higher = more potent) is -0.621.

TCACTAACAGTCACCACCCGGC: the sensor-assay potency score (higher = more potent) was -0.433.

As for TACAGAACTGGTACCAGCCTGG, the sensor-assay potency score (higher = more potent) is -0.224.

TCTTCAATTATCATCTTGGTGT: the sensor-assay potency score (higher = more potent) is -0.0614.

As to TAGGACATCTTCAATTATCATC, the sensor-assay potency score (higher = more potent) is -1.06.

Take TTCACTACTTGATTGAAGGTGC: the sensor-assay potency score (higher = more potent) amounted to 0.973.

With TTCAATTATCATCTTGGTGTTG, the sensor-assay potency score (higher = more potent) is -0.529.

In turn, TCAATTATCATCTTGGTGTTGT had a sensor-assay potency score (higher = more potent) of 0.378.

For TTCTCTTGGCAGTTGCACCAAA, the sensor-assay potency score (higher = more potent) is -0.529.

TAAATTTTGGTAAATATTGGGT: the sensor-assay potency score (higher = more potent) is -0.472.

As to TACATGTTGTCCACAAACCGCA, the sensor-assay potency score (higher = more potent) was -0.382.

Another experiment deals with GPR109B. Described as above. To be noted: shRNA.
With TGGCAATGAAGTCATCTCGGAA, the sensor-assay potency score (higher = more potent) was -1.54.

Turning to TAGAAAGTCAGCTACTGCCAGG, the sensor-assay potency score (higher = more potent) was -1.14.

Take AAACATGAAGAGCACCAGCCGG: the sensor-assay potency score (higher = more potent) is -1.47.

Consider AACATGAAGAGCACCAGCCGGC, for which the sensor-assay potency score (higher = more potent) was -0.505.

On to ATTCTGGATCAGCAACTTCTTC, for which the sensor-assay potency score (higher = more potent) is -1.51.

For the sequence TAGGCCAACAGTGATGCCCCAC, the sensor-assay potency score (higher = more potent) was -0.395.

As for ATAGTAGTCCATCACGAACGGC, the sensor-assay potency score (higher = more potent) was -1.03.

With TTGGAATGGTTATTTGAGGTTG, the sensor-assay potency score (higher = more potent) was -0.497.

Take TAGTAGTCCATCACGAACGGCA: the sensor-assay potency score (higher = more potent) was -0.532.

As to TCACCTGTTATCTTCCTCTGGA, the sensor-assay potency score (higher = more potent) is -0.218.

For TTGGCAATGAAGTCATCTCGGA, the sensor-assay potency score (higher = more potent) was -0.164.

Consider TGCAGTGCCATTCTGGATCAGC, for which the sensor-assay potency score (higher = more potent) is -0.994.

Another experiment deals with GPR123. The experiment is described as above. The note with it: shRNA.
Regarding TTCTAGCAATTTACCCTTGGGC, the sensor-assay potency score (higher = more potent) is -1.05.

As to TTTTCCAGGGTCCCGTTCGGAT, the sensor-assay potency score (higher = more potent) was -1.35.

With AACAGGAACAGCGTGAAGGCGG, the sensor-assay potency score (higher = more potent) was -0.39.

Take TCGCAGTGCATCTTGGCGCAGC: the sensor-assay potency score (higher = more potent) was -1.13.

For the sequence TGTAGAATAGTGCAGCACGATG, the sensor-assay potency score (higher = more potent) is -1.66.

As for TGTGTGCGCAGCTCGTACCTGC, the sensor-assay potency score (higher = more potent) was -0.983.

Consider TAGCAATTTACCCTTGGGCAGC, for which the sensor-assay potency score (higher = more potent) was -1.23.

With TAATTCCTGATGTTCGTGGCAG, the sensor-assay potency score (higher = more potent) is -0.373.

As for TTCTGCAGCACGGAGGCGCCGG, the sensor-assay potency score (higher = more potent) is -0.928.

On to TCGTTCTGCAGCACGGAGGCGC, for which the sensor-assay potency score (higher = more potent) was -0.763.

For TGCATCTTGGCGCAGCACGGGG, the sensor-assay potency score (higher = more potent) was -1.59.

Consider TTCTTGGTCACCTGCTTGTAGA, for which the sensor-assay potency score (higher = more potent) is -1.61.

For a further experiment, the target named is GPR137. Described as above. The note with it: shRNA.
As for AGTGCTGTCAGGTTGTAGCAGG, the sensor-assay potency score (higher = more potent) is -1.93.

ATGACGAACAGGGAGTCGCTCA: the sensor-assay potency score (higher = more potent) was -1.35.

TCATTCACCAGGTCCGCCTGGT yielded a sensor-assay potency score (higher = more potent) of 0.279.
Note: reference of the scale not given here.
